# Laboratory results: PubChem BioAssay (NCI)
# The panel holds about 79,000 compounds, 15% with a hit somewhere; the sample as a whole holds those more often. A number with no mark means an inactive call. Active and inactive are the calls of the source. Cut-off read from the data, not from the text of the source: active = growth inhibition above about 70%; inactive = the rest.
# Columns and labels:
# [1] = NCI Yeast Anticancer Drug Screen. Data for the rad52 strain (AID 147);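 note: 0% = growth of vehicle-treated control cultures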; details: S. cerevisiae rad52 mutant growth inhibition, hits give high values
# In short: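 Yeast strain carrying a DNA damage repair alteration was exposed to test compounds. Growth inhibition was measured relative to vehicle-treated controls.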
# [2] = NCI Yeast Anticancer Drug Screen. Data for the wt1 strain (AID 149);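 note: 0% = growth of vehicle-treated wt1 cultures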; details: S. cerevisiae wt1 strain (SPY 50644) growth inhibition, hits give high values
# In short: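 Yeast wt1 strain exposed to compounds; growth inhibition measured relative to vehicle-treated controls.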
# [3] = NCI Yeast Anticancer Drug Screen. Data for the rad50EPP+ strain (AID 151);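 note: 0% = growth of vehicle-treated control cultures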; details: S. cerevisiae rad50 mutant strain, hits give high values
# In short: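 Yeast strain carrying rad50 alteration (rad50EPP+) exposed to compounds; growth inhibition measured relative to vehicle-treated controls.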
# [4] = NCI Yeast Anticancer Drug Screen. Data for the rad50 strain (AID 155);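 note: 0% = growth of vehicle-only cultures of the same strain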; details: S. cerevisiae rad50 strain growth inhibition, hits give high values
# In short: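 Yeast carrying a defined DNA repair defect were exposed to test compounds, and growth was compared with vehicle-treated controls to give percent inhibition.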
# [5] = NCI Yeast Anticancer Drug Screen. Data for the mec2-1 strain (AID 157); details: S. cerevisiae mec2-1 strain, hits give high values
# In short: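 mec2-1 yeast strain, carrying an alteration in DNA damage repair or cell cycle control, was exposed to compounds; growth inhibition was measured relative to vehicle-treated controls.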
# [6] = NCI Yeast Anticancer Drug Screen. Data for the rad14 strain (AID 159);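 note: 0% = growth of vehicle-treated control cultures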; details: S. cerevisiae rad14 strain growth inhibition, hits give high values
# In short: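 Yeast cells carrying a defined DNA-repair defect were exposed to compounds, and growth inhibition was calculated relative to vehicle-treated control cultures.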
# [7] = NCI Yeast Anticancer Drug Screen. Data for the sgs1 mgt1 strain (AID 161);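 note: 0% = growth of cultures given vehicle only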; details: S. cerevisiae sgs1 mgt1 strain, hits give high values
# In short: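 Compounds are added to genetically altered yeast, and growth is compared with cultures given vehicle alone to give percent inhibition.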
# [8] = NCI Yeast Anticancer Drug Screen. Data for the CLN2oe strain (AID 163);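 note: 0% = growth of vehicle-only control cultures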; details: S. cerevisiae CLN2oe strain, hits give high values
# In short: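 Yeast cells carrying a defined cell-cycle control alteration were exposed to test compounds. Growth inhibition was scored against vehicle-treated control cultures.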
# [9] = NCI Yeast Anticancer Drug Screen. Data for the cln2 rad14 strain (AID 165);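 note: 0% = growth equal to vehicle treated cultures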; details: S. cerevisiae cln2 rad14 strain, hits give high values
# In short: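 Yeast carrying cln2 and rad14 alterations (cell cycle control and DNA damage repair) were exposed to compounds. Growth inhibition was measured against vehicle-treated controls.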
# [10] = NCI Yeast Anticancer Drug Screen. Data for the bub3 strain (AID 167); details: S. cerevisiae bub3 mutant strain, hits give high values
# In short: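 Compounds were applied to a genetically altered yeast strain carrying a cell-cycle control defect. Growth inhibition was scored against vehicle-treated controls.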
# [11] = NCI Yeast Anticancer Drug Screen. Data for the wt2 strain (AID 169);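 note: 0% = growth of vehicle-treated yeast cultures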; details: S. cerevisiae wt2 strain growth inhibition, hits give high values
# In short: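 Yeast cells were exposed to test compounds, and growth inhibition was measured relative to vehicle-treated controls.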
# [12] = NCI Yeast Anticancer Drug Screen. Data for the mlh1 strain (AID 171);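 note: 0% = growth of vehicle-treated control cultures of the same strain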; details: S. cerevisiae mlh1 strain growth inhibition, hits give high values
# In short: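 Yeast carrying a defined genetic alteration in DNA damage repair or cell cycle control were exposed to test compounds. Growth inhibition was measured relative to vehicle-treated controls.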
# [13] = NCI Yeast Anticancer Drug Screen. Data for the sgs1 strain (AID 173);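 note: 0% = growth of vehicle-only control cultures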; details: S. cerevisiae sgs1 mutant, hits give high values
# In short: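 Yeast mutant strains carrying defined defects in DNA damage repair or cell cycle control were exposed to test compounds. Growth inhibition was scored against vehicle-treated controls.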
# [14] = NCI Yeast Anticancer Drug Screen. Data for the mlh1 rad18 strain (AID 175); details: S. cerevisiae mlh1 rad18 strain growth inhibition, hits give high values
# In short: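 Growth inhibition of the yeast strain was measured after compound exposure and expressed relative to vehicle-treated controls. The strain carries defined defects in DNA damage repair.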
# [15] = NCI Yeast Anticancer Drug Screen. Data for the rad18 strain (AID 177); details: S. cerevisiae rad18 mutant growth inhibition, hits give high values
# In short: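 Yeast carrying a defined DNA damage repair alteration were exposed to compounds. Growth inhibition was expressed relative to vehicle-treated controls.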
# [16] = at 5.0 µM (retest, dose inferred, filed as 0.5)
# [17] = at 50.0 µM (retest, dose inferred, filed as 5.0)
structure (smiles),measurement,setting,value
Cc1ccc2nc(N/N=C/c3ccc(C)s3)cc(C)c2c1,growth inhibition,[1]; at 1.2 µM,-26%
same,growth inhibition,[1]; at 3.7 µM,-40%
same,growth inhibition,[1]; at 11.0 µM,-47%
same,growth inhibition,[1]; at 33.0 µM,98% (active)
same,growth inhibition,[1]; at 100.0 µM,98% (active)
same,growth inhibition,[2]; at 1.2 µM,-27%
same,growth inhibition,[2]; at 3.7 µM,-18%
same,growth inhibition,[2]; at 11.0 µM,1%
same,growth inhibition,[2]; at 33.0 µM,99% (active)
same,growth inhibition,[2]; at 100.0 µM,94% (active)
same,growth inhibition,[3]; at 1.2 µM,-15%
same,growth inhibition,[3]; at 3.7 µM,-5%
same,growth inhibition,[3]; at 11.0 µM,2%
same,growth inhibition,[3]; at 33.0 µM,44%
same,growth inhibition,[3]; at 100.0 µM,70% (active)
same,growth inhibition,[4]; at 1.2 µM,-2%
same,growth inhibition,[4]; at 3.7 µM,-22%
same,growth inhibition,[4]; [16],22%
same,growth inhibition,[4]; at 11.0 µM,-1%
same,growth inhibition,[4]; at 33.0 µM,99% (active)
same,growth inhibition,[4]; [17],98% (active)
same,growth inhibition,[4]; at 50.0 µM,89.7% (active)
same,growth inhibition,[4]; at 100.0 µM,93% (active)
same,growth inhibition,[5]; at 1.2 µM,-23%
same,growth inhibition,[5]; at 3.7 µM,-17%
same,growth inhibition,[5]; [16],12%
same,growth inhibition,[5]; at 11.0 µM,-19%
same,growth inhibition,[5]; at 33.0 µM,99% (active)
same,growth inhibition,[5]; [17],99% (active)
same,growth inhibition,[5]; at 50.0 µM,92.7% (active)
same,growth inhibition,[5]; at 100.0 µM,96% (active)
same,growth inhibition,[6]; at 1.2 µM,-32%
same,growth inhibition,[6]; at 3.7 µM,-18%
same,growth inhibition,[6]; at 11.0 µM,0%
same,growth inhibition,[6]; at 33.0 µM,99% (active)
same,growth inhibition,[6]; at 100.0 µM,98% (active)
same,growth inhibition,[7]; [16],10%
same,growth inhibition,[7]; [17],9%
same,growth inhibition,[7]; at 50.0 µM,91.8% (active)
same,growth inhibition,[8]; at 1.2 µM,5%
same,growth inhibition,[8]; at 3.7 µM,-5%
same,growth inhibition,[8]; at 11.0 µM,7%
same,growth inhibition,[8]; at 33.0 µM,99% (active)
same,growth inhibition,[8]; at 100.0 µM,93% (active)
same,growth inhibition,[9]; [16],17%
same,growth inhibition,[9]; [17],-18%
same,growth inhibition,[9]; at 50.0 µM,90.8% (active)
same,growth inhibition,[10]; at 1.2 µM,-6%
same,growth inhibition,[10]; at 3.7 µM,5%
same,growth inhibition,[10]; [16],7%
same,growth inhibition,[10]; at 11.0 µM,15%
same,growth inhibition,[10]; at 33.0 µM,99% (active)
same,growth inhibition,[10]; [17],-10%
same,growth inhibition,[10]; at 50.0 µM,91.7% (active)
same,growth inhibition,[10]; at 100.0 µM,95% (active)
same,growth inhibition,[11]; at 1.2 µM,9%
same,growth inhibition,[11]; at 3.7 µM,6%
same,growth inhibition,[11]; at 11.0 µM,30%
same,growth inhibition,[11]; at 33.0 µM,99% (active)
same,growth inhibition,[11]; at 100.0 µM,96% (active)
same,growth inhibition,[12]; at 1.2 µM,-18%
same,growth inhibition,[12]; at 3.7 µM,-28%
same,growth inhibition,[12]; at 11.0 µM,-10%
same,growth inhibition,[12]; at 33.0 µM,99% (active)
same,growth inhibition,[12]; at 100.0 µM,99% (active)
same,growth inhibition,[13]; at 1.2 µM,-12%
same,growth inhibition,[13]; at 3.7 µM,-19%
same,growth inhibition,[13]; at 11.0 µM,-1%
same,growth inhibition,[13]; at 33.0 µM,99% (active)
same,growth inhibition,[13]; at 100.0 µM,93% (active)
same,growth inhibition,[14]; [16],31%
same,growth inhibition,[14]; [17],98% (active)
same,growth inhibition,[14]; at 50.0 µM,91.2% (active)
same,growth inhibition,[15]; at 1.2 µM,-8%
same,growth inhibition,[15]; at 3.7 µM,-1%
same,growth inhibition,[15]; at 11.0 µM,2%
same,growth inhibition,[15]; at 33.0 µM,99% (active)
same,growth inhibition,[15]; at 100.0 µM,93% (active)
Cc1cc(NCCCN(C)C)c2ccc3c(ccc4c(NCCCN(C)C)cc(C)nc43)c2n1,growth inhibition,[1]; at 1.2 µM,6%
same,growth inhibition,[1]; at 3.7 µM,21%
same,growth inhibition,[1]; at 11.0 µM,17%
same,growth inhibition,[1]; at 33.0 µM,19%
same,growth inhibition,[1]; at 100.0 µM,47%
same,growth inhibition,[2]; at 1.2 µM,22%
same,growth inhibition,[2]; at 3.7 µM,18%
same,growth inhibition,[2]; at 11.0 µM,15%
same,growth inhibition,[2]; at 33.0 µM,9%
same,growth inhibition,[2]; at 100.0 µM,27%
same,growth inhibition,[3]; at 1.2 µM,6%
same,growth inhibition,[3]; at 3.7 µM,6%
same,growth inhibition,[3]; at 11.0 µM,11%
same,growth inhibition,[3]; at 33.0 µM,-26%
same,growth inhibition,[3]; at 100.0 µM,22%
same,growth inhibition,[4]; at 1.2 µM,21%
same,growth inhibition,[4]; at 3.7 µM,17%
same,growth inhibition,[4]; [16],11%
same,growth inhibition,[4]; at 11.0 µM,17%
same,growth inhibition,[4]; at 33.0 µM,21%
same,growth inhibition,[4]; [17],90% (active)
same,growth inhibition,[4]; at 50.0 µM,55.9%
same,growth inhibition,[4]; at 100.0 µM,59%
same,growth inhibition,[5]; at 1.2 µM,7%
same,growth inhibition,[5]; at 3.7 µM,15%
same,growth inhibition,[5]; [16],5%
same,growth inhibition,[5]; at 11.0 µM,11%
same,growth inhibition,[5]; at 33.0 µM,12%
same,growth inhibition,[5]; [17],31%
same,growth inhibition,[5]; at 50.0 µM,25.6%
same,growth inhibition,[5]; at 100.0 µM,35%
same,growth inhibition,[6]; at 1.2 µM,2%
same,growth inhibition,[6]; at 3.7 µM,3%
same,growth inhibition,[6]; at 11.0 µM,15%
same,growth inhibition,[6]; at 33.0 µM,22%
same,growth inhibition,[6]; at 100.0 µM,58%
same,growth inhibition,[7]; [16],7%
same,growth inhibition,[7]; [17],81% (active)
same,growth inhibition,[7]; at 50.0 µM,18.6%
same,growth inhibition,[8]; at 1.2 µM,-7%
same,growth inhibition,[8]; at 3.7 µM,-4%
same,growth inhibition,[8]; at 11.0 µM,-1%
same,growth inhibition,[8]; at 33.0 µM,17%
same,growth inhibition,[8]; at 100.0 µM,52%
same,growth inhibition,[9]; [16],8%
same,growth inhibition,[9]; [17],57%
same,growth inhibition,[9]; at 50.0 µM,19.1%
same,growth inhibition,[10]; at 1.2 µM,1%
same,growth inhibition,[10]; at 3.7 µM,11%
same,growth inhibition,[10]; [16],1%
same,growth inhibition,[10]; at 11.0 µM,9%
same,growth inhibition,[10]; at 33.0 µM,5%
same,growth inhibition,[10]; [17],31%
same,growth inhibition,[10]; at 50.0 µM,11.3%
same,growth inhibition,[10]; at 100.0 µM,22%
same,growth inhibition,[12]; at 1.2 µM,15%
same,growth inhibition,[12]; at 3.7 µM,18%
same,growth inhibition,[12]; at 11.0 µM,23%
same,growth inhibition,[12]; at 33.0 µM,25%
same,growth inhibition,[12]; at 100.0 µM,37%
